# Screening data from PubChem.
# Rows were chosen to be rich in hits. Some 11% of all compounds tested hit in one or more screens of this group.
# G9a inh = qHTS Assay for Inhibitors of Histone Lysine Methyltransferase G9a | actives 8.8% (n = 350,000) | G9a H3K9 monomethylation, AlphaScreen, 2 h | Histone-lysine N-methyltransferase EHMT2 (Homo sapiens), Q96KQ7 | Potency, µM (titrated, usually from 102 µM), for the others: at the top dose activity, negative = inhibition, actives largely listed as inhibitors; note: potency is the fitted concentration of half-maximal effect; % is set by controls: 0 for no effect and ±100 for the full control effect; nearly all actives have a fitted effect of over 75% in size
# Target sequence (Q96KQ7 913-1193 limits assumed): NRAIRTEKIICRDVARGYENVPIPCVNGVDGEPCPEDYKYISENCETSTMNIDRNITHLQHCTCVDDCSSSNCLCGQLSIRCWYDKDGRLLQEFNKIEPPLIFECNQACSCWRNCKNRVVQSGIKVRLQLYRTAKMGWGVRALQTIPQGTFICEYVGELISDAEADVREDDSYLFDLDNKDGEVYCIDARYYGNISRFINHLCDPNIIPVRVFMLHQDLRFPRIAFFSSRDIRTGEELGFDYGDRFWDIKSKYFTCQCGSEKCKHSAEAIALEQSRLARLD
#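 Chemiluminescent proximity detection of H3K9 monomethylation, read after 10 min bead incubation in the dark. Reaction: 20 nM G9a, 500 nM biotin-H3K9 peptide, 20 uM SAM cofactor, 2 h, room temperature, following 15 min enzyme-compound preincubation.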
# BAZ2B inh = qHTS Assay for Inhibitors of BAZ2B; Bromodomain adjacent to zinc finger domain protein 2B (Homo sapiens), Q9UIF8; AlphaScreen BAZ2B-H3K14Ac peptide displacement; actives 4.4% (n = 360,000); Potency, µM (top dose mostly 114 µM), for inactives: top-dose activity change, negative = inhibition, actives largely listed as inhibitors; AID 504333, 2011; note: potency is the fitted concentration of half-maximal effect; % is set by controls: 0 for no effect and ±100 for the full control effect; nearly all actives have a fitted effect of over 60% in size
#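 Complex of BAZ2B and biotin-H3K14Ac (50 nM apiece) forms over 30 min at RT, then faces library compounds up to 110 uM for another 30 min; AlphaScreen beads added, 20 min dark incubation, luminescence read.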
# PI5P4Ka inh = qHTS for Inhibitors of phosphatidylinositol 5-phosphate 4-kinase (PI5P4K); Phosphatidylinositol 5-phosphate 4-kinase type-2 alpha (Homo sapiens), P48426; PI5P4Kalpha enzyme, ADP-Glo luminescence, 60 min; active compounds read low; max response, %; actives 1.2% (n = 330,000); active = max response of -50% or lower; inconclusive = between -30% and -50%; inactive = -30% or higher; note: value at the top dose of about 77 µM; % is set by controls: 0 for no effect and ±100 for the full control effect
#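 Single end-point luminescence (ADP-Glo) quantified ADP from PI5P4Kalpha turnover; ATP 5 microM final, 1 h at RT, 0.1% CHAPS and 0.28 mM EGTA in HEPES pH 7.4.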
# L3MBTL1 block = qHTS Assay for the Inhibitors of L3MBTL1; Lethal(3)malignant brain tumor-like protein 1 (Homo sapiens), Q9Y468; Potency, µM (titrated, usually from 57.1 µM), inactives show at the top dose activity, negative = inhibition, usual class: inhibitors; actives 0.66% (n = 230,000); AlphaScreen L3MBTL1–H3K9me1 peptide binding; note: potency is the fitted concentration of half-maximal effect; % is set by controls: 0 for no effect and ±100 for the full control effect; nearly all actives have a fitted effect of over 60% in size
#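 AlphaScreen assay: L3MBTL1 (50 nM final) was preincubated 30 min at room temperature with biotinylated H3(1-15)K9me1 peptide (75 nM final), then 30 min with library compounds; streptavidin donor and nickel chelate acceptor beads (10 ug/mL final) added, 30 min dark.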
# HP1b binding inh = HTS for Inhibitors of HP1-beta Chromodomain Interactions with Methylated Histone Tails | AID 540317, 2011 | AlphaScreen HP1-beta / biotin-H3K9me3 peptide binding | actives 0.56% (n = 390,000) | Potency, µM (doses to about 114 µM), inactives show top-dose activity change, negative = inhibition, hits mostly inhibitors; note: potency is the fitted concentration of half-maximal effect; nearly all actives have a fitted effect of over 70% in size
# Target sequence (P83916 whole entry, looked up): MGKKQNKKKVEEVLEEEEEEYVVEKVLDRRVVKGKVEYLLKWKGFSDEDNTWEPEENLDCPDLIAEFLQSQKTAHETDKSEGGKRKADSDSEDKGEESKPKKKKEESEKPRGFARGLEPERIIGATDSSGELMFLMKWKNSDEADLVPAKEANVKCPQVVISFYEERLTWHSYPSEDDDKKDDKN
#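 AlphaScreen: HP1-beta (50 nM) preformed 30 min with biotin-H3(1-18)K9me3 peptide (50 nM) in PBS pH 7.4, 0.01% Tween-20. Compound added for 30 min at RT, then streptavidin donor/nickel chelate acceptor beads (10 ug/mL) for 30 min.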
# JMJD2A Tudor = qHTS Assay for Inhibitors of JMJD2A-Tudor Domain; AlphaScreen JMJD2A-Tudor / H3K4me3 peptide binding; Lysine-specific demethylase 4A (Homo sapiens), O75164; actives 4.4% (n = 390,000); Potency, µM (top dose mostly 114 µM), inactives show at the highest dose activity change, negative = inhibition, most hits filed as inhibitors; note: potency is the fitted concentration of half-maximal effect; % is set by controls: 0 for no effect and ±100 for the full control effect; nearly all actives have a fitted effect of over 50% in size
# * = called active by the depositor; ? = inconclusive; nt = no result shown; [ ] = dose if it differs, or a comment. Unless noted, calls come from the whole dose curve; as a rule, active = well fitted inhibition curve with a large enough effect; inconclusive = small, poorly fitted or top-dose-only effect; inactive = no such curve, though single readings can be large or run the other way.
SMILES,G9a inh,BAZ2B inh,PI5P4Ka inh,L3MBTL1 block,HP1b binding inh,JMJD2A Tudor
O=C(NC(=S)N1CCc2ccccc21)c1ccccc1,44.7µM*,?,-22.6,-13.0%,-15.3%,?
CC(C)c1ccc(Nc2cc(C(=O)NC3CCCCC3)c3ccccc3n2)cc1,12.4%[59 µM],nt,nt,nt,24.0%,-13.0%
Cc1ccc(N2CCN(C3=NC(=O)/C(=C\c4cn[nH]c4-c4ccccc4)S3)CC2)cc1,-4.8%[59 µM],-3.5%,-24.6,5.6%,-3.8%,50.1µM*
O=c1[nH]c2ccccc2nc1C(Cl)c1ccccc1 (configuration not stated),?,56.2µM*,nt,nt,nt,nt
CC1(C)CC(=O)C(C(=O)C2CCN(S(=O)(=O)c3ccccc3)CC2)C(=O)C1,-27.9%,-9.0%,0.5,nt,12.1%,100µM*
COc1cccc(NC(=O)COC(=O)c2ccc(S(=O)(=O)NCc3ccco3)cc2)c1,-3.5%[12.7 µM],?,-6.7,nt,-27.9%,35.5µM*
Cc1cc(C(=O)CSc2nncs2)c(C)n1Cc1ccco1,?,?,0.6,nt,-0.8%,-25.4%
Cc1ccc(N/N=C/c2ccc(N3CCOCC3)cc2)cc1C,2.51µM*,?,2.3,-1.6%,79.4µM*,39.8µM*
Cc1ccc(-c2nc(CS(=O)CC(=O)O)c(C)o2)cc1 (configuration not stated),-5.5%[59 µM],1.9%,nt,nt,19.2%,-28.7%
COc1ccc(N2CCN(c3nc4ccccc4n3CC(=O)c3ccccc3)CC2)cc1,14.1µM*,?,-14.4,-11.0%,?,?
Cc1[nH]nc(SCC(=O)Nc2ccc(C#N)cc2)c1[N+](=O)[O-],35.5µM*,-6.8%,6.5,1.3%,21.5%,-11.0%
CCN1CCN(c2ccc(S(=O)(=O)N3CCOCC3)cc2NC(=O)/C=C/c2ccc(OC)cc2OC)CC1,39.8µM*,-38.3%,-0.7,-19.3%,-3.4%,-29.0%
COc1ccc(C(=O)CN2CCN(c3ccc(F)cc3)CC2)cc1OC,39.8µM*,-6.7%,-7.2,2.8%,30.9%,-24.1%
CNc1ncnc2ccc(-c3ccccc3C)cc12,0.0%[0.501 µM],nt,nt,nt,nt,nt
CC1CCN(C(=O)C2CCN(S(=O)(=O)c3cccc4cccnc34)CC2)CC1,27.1%,0.5%,-0.2,nt,31.3%,-12.0%
S=c1[nH]nc(-c2cccnc2)n1/N=C/c1ccco1,nt,?,-7.1,?,34.8%,25.1µM*
Cc1cccc(Nc2n[nH]c(=S)s2)c1C,?,44.7µM*,nt,1.0%,?,5.62µM*
Cc1ccc(C)c(N(C)C(=O)Cc2c(C(=O)O)[nH]c3ccc(Cl)cc23)c1,-20.2%[59 µM],-16.0%,nt,nt,-9.7%,-19.5%
COc1ccccc1-c1nnc(SCC(=O)c2ccc(F)cc2)n1-c1ccccc1,?,?,nt,nt,3.5%,-25.4%
CCC(CO)NCc1ccc(OC2CCCC2)cc1 (configuration not stated),4.8%[59 µM],3.8%,0.2,17.2%,23.8%,-9.5%
COc1cc2c(cc1OC)CN(C(=O)c1cc(S(=O)(=O)N3CCOCC3)ccc1Cl)CC2,50.1µM*,-13.9%,1.6,4.9%,20.2%,?
Cc1ccc(C2=NC(c3ccc(F)cc3)=Nc3ccc(C)cc3N2)cc1,5.7%[59 µM],-10.2%,nt,nt,36.0%,-17.9%
Cc1ccc(-n2nc(C(=O)N(C)c3ccc(C)c(C)c3)c3c4ccccc4n(C)c3c2=O)cc1,-41.9%[59 µM],nt,nt,nt,4.8%,-27.7%
Cc1ccccc1-c1ccnc2c(-c3ccc(F)cc3)c(C)nn12,-0.7%[59 µM],-6.7%,nt,nt,118.8%,111.9%
CCNC(=O)c1cnc2sc(N3CCC(C)CC3)nn2c1=O,-5.3%[59 µM],-5.1%,nt,nt,9.5%,-7.5%
SMILES,G9a inh,BAZ2B inh,PI5P4Ka inh,L3MBTL1 block,HP1b binding inh,JMJD2A Tudor
COc1ccc(C(=O)NC(=S)N(Cc2ccccc2)Cc2ccccc2)cc1,59.1%[12.7 µM],8.91µM*,-0.8,?,?,56.2µM*
COc1ccc(CCNC(=O)CNCC2CCCCC2)cc1OC,-4.2%,56.2µM*,2.7,nt,?,25.1µM*
CCn1c(-c2cc3ccccc3cc2O)n[nH]c1=S,?,-34.1%,-10.1,nt,10.9%,?
CCOC(=O)c1c(N/N=C/c2cccnc2)n[nH]c1C,70.8µM*,-1.2%,-9.2,5.1%,39.1%,-4.0%
O=C(CSc1ncccc1C(=O)Oc1ccccc1Cl)Nc1ccc(C(F)(F)F)cc1Cl,?,5.0%,nt,nt,25.1%,15.3%
Cc1ccc(CNC(=O)N2CCN(c3ccc(C)cc3)CC2)cc1,?,-35.4%,-0.6,nt,8.6%,-17.2%
Cc1ccc2oc(C(=O)Nc3c(C(=O)c4ccc(C)c(F)c4)oc4ccccc34)cc(=O)c2c1,-26.1%[59 µM],-2.8%,nt,nt,18.9%,-9.7%
CSc1nc2c(c(=O)[nH]c(=O)n2C)n1C/C=C(\C)Cl,39.8µM*,-7.7%,nt,-4.0%,-10.8%,-7.7%
CCC(C)Sc1nnc(CNS(=O)(=O)c2ccc(F)cc2)n1C (configuration not stated),11.5%,-3.9%,2.0,nt,56.4%,-3.2%
Cc1cc(C)cc(NC(=O)c2cccc(N3CCCS3(=O)=O)c2)c1,1.0%[59 µM],-3.2%,nt,nt,44.1%,5.5%
CCN(Cc1ccccc1)Cc1c(O)ccc2c(=O)c(-c3ccc(Cl)cc3)coc12,-2.4%[59 µM],3.7%,nt,nt,7.4%,-10.7%
Cc1cc(C)c(S(=O)(=O)Nc2ccc(N(C)C)cc2)c(C)c1-n1cnnn1,3.55µM*,39.8µM*,4.3,nt,-26.7%,?
O=C(O)CCCNc1ccc(S(=O)(=O)Nc2ccccc2C(=O)O)cc1C(=O)O,50.1µM*,?,nt,-2.0%,7.9%,-34.4%
Cc1ccc(N2C(=O)C3C4C=CC(CNC(=S)N5CCN(c6cccc(C)c6)C(C)C5)(O4)C3C2=O)cc1 (configuration not stated),2µM*,-1.8%,-4.3,nt,25.1µM*,17.8µM*
Cc1ccc2nc(N(CCCN(C)C)C(=O)c3ccc4c(c3)CCCC4)sc2c1,?,?,-1.9,-17.8%,?,?
COc1ccc(-n2nc3c(N4CCC(C(=O)NCCc5ccco5)CC4)nnc(C)c3c2C)cc1,-17.3%,-8.4%,-7.4,nt,23.5%,50.1µM*
CN(C)c1ccc(N2CN=C3SCC(=O)N3C2)cc1,?,25.1µM*,-1.0,-66.8%,56.2µM*,50.1µM*
